Results on 13 compounds are retold here after PubChem BioAssay AID1745853 (National Center for Advancing Translational Sciences (NCATS), 2022).

Assay in all cases: Primary Screen for Target Class Profiling of Small Molecule Inhibitors of Methyltransferases
For experiment [1], the target named is Catechol O-methyltransferase (Homo sapiens) (UniProt P21964). The conditions noted are these: purified enzyme, MTase-Glo SAH luminescence; activity change, negative = inhibition: at 40 µM, stronger effect = lower value; outcome: 40 uM. From the text: (§1) PI: Matthew D. Hall Ph.D. and Quinlin M. Hanson Ph.D.
Chain of Catechol O-methyltransferase (Homo sapiens) (P21964 whole entry, looked up): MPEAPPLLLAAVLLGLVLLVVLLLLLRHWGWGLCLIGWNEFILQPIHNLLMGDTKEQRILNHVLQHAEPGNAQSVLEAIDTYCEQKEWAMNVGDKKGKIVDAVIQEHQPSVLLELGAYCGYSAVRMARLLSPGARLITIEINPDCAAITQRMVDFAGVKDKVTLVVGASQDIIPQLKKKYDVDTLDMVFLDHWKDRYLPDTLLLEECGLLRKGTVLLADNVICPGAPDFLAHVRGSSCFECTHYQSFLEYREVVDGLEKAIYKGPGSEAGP
(§2) National Center for Advancing Translational Sciences (NCATS)
(§3) National Institute of Health (NIH), Rockville, MD
(§4) Target class profiling (TCP) is a chemical biology approach amenable to investigating understudied biological targets. TCP is achieved by developing a generalizable assay platform and applying it to screen a curated set of compound libraries against representative members of a target class. Small molecule methyltransferases (SMMTase) are a subclass of methyltransferase that act on metabolites to modulate signaling pathways, metabolize xenobiotics, or balance the available methyl pool. We screened four curated libraries totaling 27,574 unique compounds against the SMMTases nicotinamide N-methyltransferase (NNMT), phenylethanolamine N-methyltransferase (PNMT), histamine N-methyltransferase (HNMT), glycine N-methyltransferase (GNMT), catechol O-methyltransferase (COMT), and guanidinoacetate N-methyltransferase (GAMT). The data generated by this TCP can be leveraged for informed tool molecule development. For example, in the associated publication we identified a chemotype of HNMT-selective inhibitors. Additionally, we identified a putative SMMTase-selective inhibitor with potential as a tool molecule for studying broader methyltransferase biology.
(§5) High-through put screening assays were developed at the National Center for Advancing Translational Science (NCATS) for the enzymes NNMT, PNMT, HNMT, GNMT, COMT, and GAMT. Enzymatic activity was measured as a function of SAM cofactor conversion using the MTase Glo kit (Promega) for all enzymes. All assays were performed in 1536-well format with substrates and SAM concentrations at KM values. Enzyme concentration and assay timing were optimized for 10-20% SAM conversion. Initial screening of 27,574 compounds was done as single-point assays using the highest compound concentration (40 uM). […] These compounds were replated in 11-point dose response and assayed against NNMT, PNMT, HNMT, GNMT, COMT, GAMT, and a counter-assay. The IC50 and efficacy (maximal response) values were determined for each dose-response curve. These values are also accounted for in the area under the curve (AUC) values.
(§6) PROTOCOL TABLE (as described by Inglese J, Shamu CE and Guy RK. 2007)
(§7) SEQUENCE No. (e.g., 1, 2, 3, etc.); […] (e.g., Cells, Incubation, Reagent, etc.); VALUE; DESCRIPTION.
(§8) 1; Reagent; 2 uL; SMMTase Enzyme (2x) in reaction buffer, columns 1- 48.
(§9) 2; Reagent; 1 uL; SAM (4x) in reaction buffer, columns 1-48.
(§10) 3; Controls; 23 nL; DMSO in column 4; sinefungin in DMSO (0 uM - 40 uM) in 7-point 1:2 dilution series (n = 2) in column 2.
(§11) 4; Compounds; 23 nL; Columns 5-48.
(§12) 5; Reagent; 1 uL; Substrate (4x) in reaction buffer, columns 2-48.
(§13) 6; Time; 20-30 min; Incubation.
(§14) 7; Reagent; 1 uL; MTase-Glo reagent (5X), columns 1-48.
(§15) 8; Time; 30 min; Incubation.
(§16) 9; Reagent; 5 uL; MTase-Glo Detection reagent, columns 1-48.
(§17) 10; Time; 30 min; Incubation, luminescence evolution.
(§18) 11; Detection; Luminescence; ViewLux uHTS Microplate Imager (PerkinElmer).
(§19) NOTES (numbers refer to Sequence numbers above)
(§20) 1, 2, 5. White Medium Binding Greiner 1536-well plates (Cat #789175-F, Greiner Bio-One, Monroe, NC); Reaction buffer: 50 mM Tris, pH 8.0, 3 mM MgCl2, 1 mM EDTA, 50 mM NaCl, 1 mM DTT, and 0.1 mg/mL BSA. Evaporation was prevented by covering assay plates with metal lids containing holes to allow gas diffusion.
(§21) 1. Six SMMTase were profiled: HNMT, GNMT, PNMT, COMT, NNMT, GAMT
(§22) 5. The corresponding substrate was used for each enzyme: HNMT - 5.3 uM Histamine; GNMT - >500 uM Glycine; PNMT - 16.2 uM Norephinephrine; COMT - 13.7 uM Norephinephrine; NNMT - 3.8 uM Nicotinamide; GAMT - 2.5 uM Guanidinoacetate.6, 8, 10. Room temperature
(§23) 6. Final reaction conditions: 10 nM COMT, 5 uM SAM, 15 uM norepinephrine, 50 mM Tris, pH 8.0, 3 mM MgCl2, 1 mM EDTA, 50 mM NaCl, 1 mM DTT, and 0.1 mg/mL BSA; refer to tables 2 and S1 for specific timing.
8. […]

For experiment [2], the target named is Glycine N-methyltransferase (Homo sapiens) (UniProt Q14749). As to conditions: purified enzyme, MTase-Glo SAH luminescence; measured here: GNMT inhibition; at 40 µM; stronger effect = lower value.
Chain of Glycine N-methyltransferase (Homo sapiens) (Q14749 whole entry, looked up): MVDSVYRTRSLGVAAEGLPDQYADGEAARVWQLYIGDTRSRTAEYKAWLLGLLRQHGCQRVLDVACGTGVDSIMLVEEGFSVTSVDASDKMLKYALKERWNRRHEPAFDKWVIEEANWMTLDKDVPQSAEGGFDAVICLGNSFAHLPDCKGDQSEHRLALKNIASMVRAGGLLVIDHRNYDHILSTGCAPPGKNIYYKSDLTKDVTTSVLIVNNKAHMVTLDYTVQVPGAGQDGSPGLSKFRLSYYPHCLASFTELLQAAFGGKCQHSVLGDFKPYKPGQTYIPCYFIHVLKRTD
Description: as §1, §2, §3, §4, §5, §6, §7, §8, §9, §10, §11, §12, §13, §14, §15, §16, §17, §18, §19, §20, §21, §22, §23
8. […]

Experiment [3] has as its target Guanidinoacetate N-methyltransferase (Homo sapiens) (UniProt Q14353). As to conditions: purified enzyme, MTase-Glo SAH luminescence; measured here: GAMT inhibition; at 40 µM; stronger effect = lower value.
Description: as §1, §2, §3, §4, §5, §6, §7, §8, §9, §10, §11, §12, §13, §14, §15, §16, §17, §18, §19, §20, §21, §22, §23
8. […]

Experiment [4] deals with Histamine N-methyltransferase (Homo sapiens) (UniProt P50135). The conditions noted are these: purified enzyme, MTase-Glo SAH luminescence; measured here: HNMT inhibition; at 40 µM; stronger effect = lower value.
Chain of Histamine N-methyltransferase (Homo sapiens) (P50135 whole entry, looked up): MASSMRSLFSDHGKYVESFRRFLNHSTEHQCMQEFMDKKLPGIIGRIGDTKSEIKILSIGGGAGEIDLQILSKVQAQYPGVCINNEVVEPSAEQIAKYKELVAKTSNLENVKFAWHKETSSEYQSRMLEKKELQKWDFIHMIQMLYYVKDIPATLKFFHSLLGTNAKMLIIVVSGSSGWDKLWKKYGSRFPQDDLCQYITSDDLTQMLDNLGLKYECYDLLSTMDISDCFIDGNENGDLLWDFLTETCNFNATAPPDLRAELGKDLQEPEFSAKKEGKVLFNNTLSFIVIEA
Description: as §1, §2, §3, §4, §5, §6, §7, §8, §9, §10, §11, §12, §13, §14, §15, §16, §17, §18, §19, §20, §21, §22, §23
8. […]

Experiment [5] deals with Nicotinamide N-methyltransferase (Homo sapiens) (UniProt P40261). As to conditions: purified enzyme, MTase-Glo SAH luminescence; measured here: NNMT inhibition; at 40 µM; stronger effect = lower value.
Chain of Nicotinamide N-methyltransferase (Homo sapiens) (P40261 whole entry, looked up): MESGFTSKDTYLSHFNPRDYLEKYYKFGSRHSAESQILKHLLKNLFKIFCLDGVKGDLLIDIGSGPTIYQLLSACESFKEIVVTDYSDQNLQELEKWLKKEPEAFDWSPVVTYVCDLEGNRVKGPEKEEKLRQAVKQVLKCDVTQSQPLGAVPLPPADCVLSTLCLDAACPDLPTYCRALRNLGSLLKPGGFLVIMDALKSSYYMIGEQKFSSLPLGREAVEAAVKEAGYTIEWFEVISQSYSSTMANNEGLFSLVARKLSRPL
Description: as §1, §2, §3, §4, §5, §6, §7, §8, §9, §10, §11, §12, §13, §14, §15, §16, §17, §18, §19, §20, §21, §22, §23
8. […]

Experiment [6] has as its target Phenylethanolamine N-methyltransferase (Homo sapiens) (UniProt P11086). As to conditions: purified enzyme, MTase-Glo SAH luminescence; measured here: PNMT inhibition; at 40 µM; stronger effect = lower value.
Description: as §1, §2, §3, §4, §5, §6, §7, §8, §9, §10, §11, §12, §13, §14, §15, §16, §17, §18, §19, §20, §21, §22, §23
8. […]

Several values for one entry are separate records, joined by “and”; a condition that tells them apart may be missing. Identical values can stand only once. Among all 25,000 compounds or so, about 970 (3.9%) were called active. Another 8% or so got no clear call; they are omitted. No rule for the calls is given here. The list comes from a sample in which actives are over-represented; it also holds similar structures and randomly drawn compounds.
% is scaled to controls: 0 for no effect and ±100 for the full control effect.

Chain of Phenylethanolamine N-methyltransferase (Homo sapiens) (P11086 whole entry, looked up): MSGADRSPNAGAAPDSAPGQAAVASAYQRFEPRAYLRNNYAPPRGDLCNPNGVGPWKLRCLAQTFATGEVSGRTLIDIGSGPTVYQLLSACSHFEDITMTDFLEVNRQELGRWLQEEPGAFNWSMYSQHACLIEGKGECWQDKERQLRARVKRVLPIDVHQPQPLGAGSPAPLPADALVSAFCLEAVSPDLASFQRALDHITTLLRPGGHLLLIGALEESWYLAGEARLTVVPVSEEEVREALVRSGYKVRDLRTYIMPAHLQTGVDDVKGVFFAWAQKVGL

As for `CC1(C(=O)NC2CCCCC2)Cn2c(nc3ccccc32)C(=O)N1CCCc1ccccc1` (stereo not drawn), the activity change, negative = inhibition was -0.028% (inactive) in experiment [1]; -0.457% in experiment [2]; 2.95% in experiment [3]; -0.222% in experiment [4]; 2.79% in experiment [5]; -1.29% in experiment [6].
As to `O=c1c2ccccc2n2c(=O)n(Cc3cccc(F)c3)nc2n1CCc1ccccc1`, the activity change, negative = inhibition is -1.7% (inactive) in experiment [1]; -7.42% in experiment [2]; -7.2% in experiment [3]; 8.21% in experiment [4]; -7.17% in experiment [5]; -9.52% in experiment [6].
Take `CCOC(=O)c1cc(Nc2ccc(C(C)=O)cc2)c2cc(Cl)ccc2n1`: the activity change, negative = inhibition in experiment [1] was -3.11% (inactive); in experiment [2], -4.22%; in experiment [3], 6.82%; in experiment [4] it was 0.863%; in experiment [5], 6.54%; in experiment [6], -3.31%.
In the case of `Cc1nc2c(c(NC3CC3)n1)CCN(C(=O)CCc1cccnc1)CC2`, the activity change, negative = inhibition in experiment [1] was -0.626% (inactive); in experiment [2], -3.41%; in experiment [3], -8.98%; in experiment [4], -2.51%; in experiment [5] it was -8.36%; in experiment [6], -4.07%.
As to `CCC(C)N1Cc2cc(NC(=O)c3ccc([N+](=O)[O-])cc3)ccc2OCC1=O` (stereo not drawn), the activity change, negative = inhibition is -3.17% (inactive) in experiment [1]; -7.2% in experiment [2]; -10.5% in experiment [3]; -3.63% in experiment [4]; -19.6% in experiment [5]; -7.68% in experiment [6].
With `Cc1ccc(NC(=O)Cn2nc3n(C(C)C)c(=O)c4ccc(C(=O)NC(C)C)cc4n3c2=O)c(Cl)c1`, the activity change, negative = inhibition in experiment [1] was 7.09% (inactive); in experiment [2] it was 7.08%; in experiment [3], 2.19%; in experiment [4], 7.8%; in experiment [5], 1.15%; in experiment [6] it was 7.43%.
Consider `CC(C)CCN1CC2(CCCN(C(=O)c3ccn(C)c(=O)c3)C2)CCC1=O` (stereo not drawn), for which the activity change, negative = inhibition is -31.2% (active) in experiment [1]; -57.8% in experiment [2]; -45.1% in experiment [3]; -13.3% in experiment [4]; -17.7% in experiment [5]; -27% in experiment [6].
On to `Cc1cccc(CSc2nnc3n(CC(C)C)c(=O)c4ccccc4n23)c1`, for which the activity change, negative = inhibition in experiment [1] was 2.1% (inactive); in experiment [2], -7.23%; in experiment [3] it was 0.416%; in experiment [4] it was 3.69%; in experiment [5] it was -10.9%; in experiment [6], 4.42%.
In the case of `Cc1cc(C[C@@H]2COC[C@@H]2NC(=O)c2cccc(-n3nc(C)cc3C)c2)on1`, the activity change, negative = inhibition in experiment [1] is -7.5% (inactive); in experiment [2], -5.02%; in experiment [3] it was -7.68%; in experiment [4] it was -5.59%; in experiment [5], -12.1%; in experiment [6], -25.6%.
`Cc1cn(CCN2CCN(c3ccccc3-c3cc(C#N)cc(C(=O)NCCCN4CCCC4)c3)CC2)c2ccccc12`: the activity change, negative = inhibition in experiment [1] was -11% (active) and 25.9% (active); in experiment [2] it was 0.523% and -14.2%; in experiment [3] it was 12%; in experiment [4], -86.5% and -77.8%; in experiment [5], -17.4% and 7.48%; in experiment [6] it was -1.62% and 35.5%.
On to `Cc1cccc(NC(=O)CSc2nnc3n(CC(C)C)c(=O)c4ccc(C(=O)NC(C)C)cc4n23)c1`, for which the activity change, negative = inhibition in experiment [1] was 2.32% (inactive); in experiment [2], 0.335%; in experiment [3] it was 4.37%; in experiment [4] it was 4.71%; in experiment [5] it was -3.04%; in experiment [6], 1.77%.
`O=C(C1CC1)N1CCn2c(nn(-c3ccc(F)cc3)c2=O)C1`: the activity change, negative = inhibition was -5% (inactive) in experiment [1]; -3.41% in experiment [2]; -8.31% in experiment [3]; -2.04% in experiment [4]; -9.2% in experiment [5]; -5.36% in experiment [6].
Regarding `CCCN1C(=O)c2cc(C(=O)NCc3cc(Br)ccc3OC)nn2CC1(C)C(=O)NC1CCCC1` (stereo not drawn), the activity change, negative = inhibition is -2.6% (inactive) in experiment [1]; -4.66% in experiment [2]; -1.16% in experiment [3]; -1.31% in experiment [4]; -2.91% in experiment [5]; -4.59% in experiment [6].
